PubChem BioAssay (NCI)
“And” between values parts separate entries of the source, which are not always exact repeats. Equal values may be shown once. About 83,000 compounds went through this panel and 20% of them were active in at least one assay; those are over-represented in the sample as a whole.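 96-well plates, one dose, 48 hours. Percent growth reported; active if below 10.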 The source made the active and inactive calls.

The compounds below were run on SW-620 colon (assay: NCI-60 one-dose screen, 48 h (100 = growth as untreated, 0 = no growth, -100 = all killed)). Details: 10 µM unless noted.
Description: Growth inhibition of the SW-620 human tumor cell line is measured as a screen for anti-cancer activity. Cells are grown in 96 well plates and exposed to the test compound for 48 hours. Compounds are tested at a single concentration, which is 10^-5 M for most compounds. The reported endpoint is percent growth (GI% or GIPRCNT), where numbers from 0 - 100% represent growth inhibition, and numbers from -100% - 0 represent cell death. For example, a value of 40 represents 60% growth inhibition. A value of 0 means no net growth occurred over the course of the experiment. A value of -40 indicates 40% of cells at the beginning of the experiment died by the end of the experiment. A value of -100 means all cells are dead at the end of the experiment.
NCI-60 Human Tumor Cell Lines Screen was performed using the standard one-dose NCI protocol, which is described in more detail at https://dtp.cancer.gov/discovery_development/nci-60/default.htm.
Compounds with GIPRCNT values below 10 were considered active. Activity score was based on GIPRCNT using the following formula: […]
Score is 0 for GIPRCNT values of 100 or above, 50 for GIPRCNT values of 0, and 100 for GIPRCNT values of -100.

SMILES | growth
O=C(NC1=NCC[Se]1)c1ccccc1O | 72.9% (inactive)
ClC1OC(Cl)(Cl)C(Cl)(Cl)OC1(Cl)Cl (stereo not given) | 115% (inactive)
CN(C)c1ccc(C=C2C(=O)NC(=O)NC2=O)cc1 | 93.4% (inactive)
C=CC[PH+](c1ccccc1)c1ccccc1.C=CC[PH+](c1ccccc1)c1ccccc1.[Pt+2].[S-]c1ncccn1.[S-]c1ncccn1 | -4.87% (active)
CCOC(=O)c1ccccc1C(=O)OCC | 102% (inactive)
CC[CH2][Sn]([Cl])([Cl])[CH2]CC.Oc1ccccc1C=NCCN=Cc1ccccc1O | 2.07% (active) and -59.7% (active)
Cc1cc(N)ccc1N | 96.6% (inactive)
O=[N+]([O-])c1c(Cl)cc(Cl)c([N+](=O)[O-])c1Cl | 65.6% (inactive)
CN1[C@@H](CC(=O)c2ccccc2)CCC[C@H]1CC(=O)c1ccccc1 | 112% (inactive)
CCC(=O)C(CC(C)[N+](C)(C)C)(c1ccccc1)c1ccccc1 (stereo not given) | 104% (inactive)
COc1ccc(C(C#N)C(C)=O)cc1 (stereo not given) | 104% (inactive)
Oc1cc(N2CC2)c(O)cc1N1CC1 | 3.72% (active)
O=C(O)c1cc([N+](=O)[O-])cc([N+](=O)[O-])c1 | 105% (inactive)
CCCCCCCCCCCCCCCC[n+]1ccccc1 | -84.8% (active) and -29.2% (active)
CC[C@H](C)[C@H](NC(=O)C12CC(NC)(C1)C2)C(=O)N(C)[C@H](C[C@@H](OC(C)=O)c1nc(C(=O)N[C@@H](Cc2ccccc2)C[C@H](C)C(=O)OC)cs1)C(C)C | 39.5% (inactive)
C=CC[PH+](c1ccccc1)c1ccccc1.C=CC[PH+](c1ccccc1)c1ccccc1.[Pt+2].[S-]c1nc2ccccc2[nH]1.[S-]c1nc2ccccc2[nH]1 | 3.79% (active)
CCCCOCCOP(=O)(OCCOCCCC)OCCOCCCC | 93.3% (inactive)
C[C@]12CC[C@H]3[C@@H](C[C@@H]4SC(Nc5cccc(F)c5)=N[C@@]45CC(=O)CC[C@]35C)[C@@H]1CCC2=O | 4.62% (active)
C[C@]12CC[C@H]3[C@@H](C[C@@H]4SC(Nc5ccccc5)=N[C@@]45C/C(=N/O)CC[C@]35C)[C@@H]1CCC2=O | 34.8% (inactive)
C[Se]/C=C1/C(=O)N(c2c(Cl)cccc2Cl)c2ccccc21 | 19.3% (inactive)

SMILES | growth
C[C@]12C[C@H](c3ccoc3)OC(=O)[C@H]1CC[C@@]1(C)[C@@H]2[C@H]2C=C[C@]1(O)C(=O)O2 | 109% (inactive)
CC12CCC3C4CCC(=O)C=C4CCC3C1CC1CC(=O)OC12 (stereo not given) | 102% (inactive)
COc1cc(-c2ccc(N)c(OC)c2)ccc1N | 100% (inactive)
CCCCS(=O)(=O)Cl | 112% (inactive)
COc1cc2c(c(OC)c1OC)-c1ccc(O)cc1[C@@H](NC(C)=O)CC2 | 21.9% (inactive) and 20.7% (inactive)
N[C@@H](CCC(=O)CCl)C(=O)O | 97.9% [20 µM] (inactive)
COC(=O)C1=CCCN(C)C1 | 111% (inactive) and 110% (inactive)
CCC1(CCSC#N)C(=O)NC(=O)NC1=O | 106% (inactive)
C[C@H](O)CCC(=O)c1ccoc1 | 105% (inactive)
O=C(O)c1ccccc1N(CCO)CCCl | 107% (inactive)
CO/N=C1\CC[C@]2(C)[C@H]3CC[C@]4(C)C(=O)CC[C@H]4[C@@H]3C[C@@H]3SC(N)=N[C@@]32C1 | 106% (inactive)
Cn1cc(C(=O)C[n+]2ccccc2)c2ccccc21 | 106% (inactive)
c1ccc2c(c1)sc1ccccc12 | 106% (inactive)
CCCCCCCCCCCCCCCC[N+](C)(C)Cc1ccccc1 | -6.91% (active) and -62.2% (active)
CC1(C)CN=C(NN=C(/C=C/c2ccc(C(F)(F)F)cc2)/C=C/c2ccc(C(F)(F)F)cc2)NC1 | -52.6% (active)
CC1=C([Te]c2ccccc2)C(=O)c2ccccc2C1=O | -88.2% (active)
Nc1ccc2c(c1)Cc1cc(N)ccc1-2 | 98.9% (inactive)
C[C@]12CCC(=O)C[C@@H]1CC[C@@H]1[C@@H]2CC[C@]2(C)[C@@H](OC(=O)N(CCCl)N=O)CC[C@@H]12 | 31.7% (inactive)
C/C(=C(\c1ccc(OCCN2CCOCC2)cc1)c1ccc(OC(=O)Cc2ccccc2)cc1)c1ccc(Cl)cc1 | 98.6% (inactive)
ClCc1ccc(Cl)c(Cl)c1 | 97% (inactive)
